Structures are written as SMILES. About 25 (1%) of roughly 2,400 compounds were called active. The list is a sample of the results. Unmarked numbers belong to inactive results.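 How the source made its calls: active means replicate-average signal at least 3 plate SD below neutral wells, shown as high inhibition, flagging enzyme-inhibiting false positives; inactive means the rest.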

One may read the inhibition as the drop in the measured response relative to a control, in per cent.

The assay deals with Beta-galactosidase (Escherichia coli), counter-screen for EBI2 antagonists. Nature of the assay: E. coli beta-galactosidase enzyme inhibition, confirmation, counter-screen for EBI2 antagonist project, biochemical, luminescence, single concentration (AID 652176).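 Further: 0% = DMSO wells with enzyme and 100% = wells lacking enzyme; higher means stronger loss of beta-gal luminescence.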 The settings on record: purified beta-galactosidase, luminescent Galacton Star, 15 min; at 5 µM; stronger effect = higher value. (The purpose of a counterscreen is to sort out artefacts and off-target activity.)
Consider `O=C(COc1ccc(Cl)cc1)N1CCN(S(=O)(=O)c2ccc(Cl)cc2)CC1`, for which the inhibition was 6%.

As for `Cc1ccc(OCC(=O)N2CCN(S(=O)(=O)c3ccc(Cl)s3)CC2)cc1C`, the inhibition was 0.1%.

With `CC(C)N(Cc1ccccc1)C(=S)Nc1ccc(OC(F)F)cc1`, the inhibition was 7.71%.

For the compound `COc1ccc([C@H]2CC(=O)C=C(/C=C/c3ccc(Cl)cc3)C2)cc1`, the inhibition was -9.12%.

Take `Cc1cc(OCCOc2cccc3cccnc23)c(C)cc1Cl`: the inhibition is 4.27%.

Consider `COc1ccc(N(CC(=O)Nc2cc(OC)ccc2OC)S(=O)(=O)c2c(C)noc2C)cc1`, for which the inhibition is 6.51%.

Regarding `O=C(COc1ccc2c(c1)CCC2)N1CCN(c2ccc(F)cc2)CC1`, the inhibition was -10.9%.

With `Cc1cccc(OCC(O)CN2CCN(S(=O)(=O)c3ccc(C)cc3C)CC2)c1` (centres undefined), the inhibition was -7.67%.

For `CCOC(=O)C1CCN(C(=O)COc2cc(C)c(Br)c(C)c2)CC1`, the inhibition was 2.96%.

Turning to `O=c1[nH]c(CN2CCN(S(=O)(=O)c3ccc4c(c3)OCCO4)CC2)nc2sc3c(c12)CCCC3`, the inhibition is 5.78%.

`O=C(c1cc2ccccc2s1)N1CCN(c2ccccn2)CC1`: the inhibition was -19.7%.

Regarding `COc1ccc([C@H]2CC(=O)C=C(c3ccc(C)cc3)C2)cc1`, the inhibition is 5.89%.

As to `CCN(CC(=O)NCc1cccs1)C(=O)/C=C/c1ccc(C)cc1`, the inhibition is 1.05%.

Regarding `Cc1ccc(N2CC(C(=O)Nc3ccc(S(=O)(=O)N4CCCC4)cc3)CC2=O)cc1C` (centres undefined), the inhibition was 2.23%.

As for `CCOC(=O)N1CCN(C(=O)COc2ccc(Br)cc2)CC1`, the inhibition is 2.79%.

Regarding `O=C(NCCCc1ccccc1)C1CCC(=O)N(CCc2ccc(Cl)cc2)C1` (centres undefined), the inhibition is 1.78%.

Turning to `CC1CCc2sc3nc(N4CCN(CCO)CC4)n4ncnc4c3c2C1` (centres undefined), the inhibition is -1.4%.

In the case of `Cc1ccc(SCC(=O)N2CCN(c3ccc(F)cc3)CC2)cc1`, the inhibition was 1.65%.

Consider `Cc1cs/c(=N\N=C\c2ccc(O)cc2)n1Cc1ccco1`, for which the inhibition is 10%.

`Cc1nc(-c2ccccc2)sc1C(=O)/C=C/c1ccccc1`: the inhibition was 12%.

In the case of `COc1ccc2cc(C3=CC(=O)C[C@H](c4ccc5c(c4)OCO5)C3)ccc2c1`, the inhibition is -16.2%.

Consider `COc1ccc(OCC(=O)N2CCN(C(=O)c3cccs3)CC2)cc1`, for which the inhibition was 8.51%.

Turning to `COc1ccc(-c2nc(N)ncc2-c2ccc(Cl)cc2)c(O)c1`, the inhibition is 5.17%.

For `COc1ccc(OC)c(C(=O)c2coc3ccc(O)c(CN4CCOCC4)c23)c1`, the inhibition was 3.81%.

The record behind these values is PubChem BioAssay AID652176 (Sanford-Burnham Center for Chemical Genomics, 2013).
